For five compounds, outcome and AC50 results are on record in PubChem BioAssay (EPA / NIEHS).

Assay [1] concerns the target Paired box protein Pax-6 (Homo sapiens) (UniProt P26367). Description: ATG_Pax6_CIS: Attagene CIS-FACTORIAL HepG2 Assay for human Paired Box 6 (PAX6) (AID 2282956). Conditions: HepG2 CIS-FACTORIAL PAX6 reporter transcription, RNA readout; actives raise or lower the signal. Put shortly:
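HepG2 cells transiently transfected with multiplexed cis-promoter reporter units (endogenous TF activity) were dosed for 24 h. Reporter mRNA was quantified by RT-PCR, 6-FAM labeling, HpaI digestion and capillary electrophoresis; bidirectional fitting versus DMSO baseline.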

Assay [2] can be described thus: ATG_PXRE_CIS: Attagene CIS-FACTORIAL HepG2 Assay for human Pregnane X Receptor Element (PXRE) (AID 2282957). Conditions: HepG2 Attagene CIS-FACTORIAL PXRE reporter, mRNA; actives raise or lower the signal. Put shortly:
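Transfect HepG2 with MRTUs (cis promoter elements); dose chemical, incubate 24 h; isolate RNA, RT with oligo(dT), PCR, 6-FAM label, HpaI cut, CE. Gain/loss fit vs DMSO.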

Assay [3] can be described thus: ATG_Sox_CIS: Attagene CIS-FACTORIAL HepG2 Assay for human SRY-box transcription factor (SOX) (AID 2282960). Conditions: HepG2 Attagene cis-factorial SOX reporter, mRNA; actives raise or lower the signal. A digest of the protocol: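 Read-out: fluorescent RT-PCR products of SOX1-linked reporter transcripts resolved by capillary electrophoresis, fitted bidirectionally against DMSO. Transiently transfected HepG2 cells, 24 h after chemical exposure, endogenous transcription factor activity.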

The target of assay [4] is Transcription factor Sp1 (Homo sapiens) (UniProt P08047). Kind of assay: ATG_Sp1_CIS: Attagene CIS-FACTORIAL HepG2 Assay for human Specificity Protein 1 (Sp1) (AID 2282961). As to conditions: HepG2 Sp1 cis-reporter transcription, actives raise or lower the signal. A digest of the protocol: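 Read-out: fluorescence of 6-FAM-labeled, HpaI-digested RT-PCR products separated by capillary electrophoresis. HepG2 cells carried transfected cis-element reporter units and were exposed to chemicals for 24 h; gain or loss of signal fitted relative to DMSO.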

Assay [5] addresses Signal transducer and activator of transcription 3 (Homo sapiens) (UniProt P40763). Kind of assay: ATG_STAT3_CIS: Attagene CIS-FACTORIAL HepG2 Assay for human Signal Transducer and Activator of Transcription 3 (STAT3) (AID 2282963). As to conditions: HepG2, Attagene cis-factorial STAT3 reporter transcription; actives raise or lower the signal. A digest of the protocol:
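Values derive from bidirectional fits relative to DMSO of reporter mRNA levels, measured by RT-PCR with capillary electrophoresis, in HepG2 cells carrying transiently transfected cis-regulated reporter units and exposed 24 h.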

Assay [6] can be described thus: ATG_TA_CIS: Attagene CIS-FACTORIAL HepG2 Assay for human TA Basal Promoter (AID 2282964). As to conditions: HepG2 Attagene CIS-factorial TA basal promoter reporter; actives raise or lower the signal. Put shortly: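 Read-out: fluorescent reporter-transcript fragments resolved by capillary electrophoresis after RT-PCR and HpaI digestion. Source: HepG2 cells carrying transiently transfected multi-reporter cis constructs, treated 24 h. Endpoint fitted bidirectionally relative to DMSO.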

Assay [7] can be described thus: ATG_TCF_b_cat_CIS: Attagene CIS-FACTORIAL HepG2 Assay for human T-Cell-Factor with beta-catenin (TCF/b-cat) (AID 2282965). As to conditions: HepG2 TCF/beta-catenin cis-reporter transcription, actives raise or lower the signal. Put shortly: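 HepG2, transient MRTU transfection, cis-element-driven reporters (endogenous TFs). 24 h compound exposure. Readout: reporter mRNA by RT-PCR + 6-FAM primer extension, HpaI digest, capillary electrophoresis. Gain/loss fit vs DMSO baseline.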

Assay [8] is described as follows: ATG_TAL_CIS: Attagene CIS-FACTORIAL HepG2 Assay for human TAL Basal Promoter (AID 2282966).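 Note: background control endpoint measuring basal TAL promoter reporter mRNA not a specific factor.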 Conditions: HepG2 Attagene cis-factorial TAL promoter reporter; actives raise or lower the signal. Put shortly:
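Fluorescence of labelled reporter cDNA fragments, resolved by capillary electrophoresis, gave the readout. Human HepG2 liver cells carried transiently transfected cis-element reporter units and were treated for 24 hours; activity was fitted bidirectionally against DMSO.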

A short description of assay [9]: ATG_VDRE_CIS: Attagene CIS-FACTORIAL HepG2 Assay for human Vitamin D Receptor Element (VDRE) (AID 2282968). As to conditions: HepG2 VDRE cis-reporter transcription, actives raise or lower the signal. Put shortly: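 Cell-based multiplexed reporter format in human liver HepG2 cells, 24 h post-dose. Fluorescence from capillary electrophoresis of reporter cDNA gives the signal, with DMSO as negative control and baseline.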

The target of assay [10] is Estrogen receptor (Homo sapiens) (UniProt P03372). Description: ATG_ERa_TRANS: Attagene TRANS-FACTORIAL HepG2 Assay for human Estrogen Receptor alpha (ERa) (AID 2282970; active = hit-call score of the fitted dose curve at least 0.9, where 1 is the maximum). As to conditions: HepG2 Attagene TRANS ERa GAL4 reporter, mRNA. A digest of the protocol: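 Human liver HepG2, transient transfection of multiple GAL4-UAS reporter units; TRANS format (exogenous NR-Gal4 chimera). 24 h dosing. Readout: reporter mRNA, RT-PCR, 6-FAM primer extension, HpaI digest, capillary electrophoresis. Positive direction vs DMSO.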

The target in assay [11] is X-box-binding protein 1 (Homo sapiens) (UniProt P17861). Kind of assay: ATG_Xbp1_CIS: Attagene CIS-FACTORIAL HepG2 Assay for human X-box Binding Protein 1 (XBP1) (AID 2282972). Conditions: HepG2 XBP1 cis-element reporter, Attagene multiplex; actives raise or lower the signal. Put shortly:
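HepG2 cells transiently transfected with cis-regulated multiple reporter transcription units; endogenous transcription factor activity measured 24 hours after chemical dosing. Reporter mRNA quantified by RT-PCR, 6-FAM primer extension, HpaI digestion and capillary electrophoresis; bidirectional fitting versus DMSO.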

Assay [12] can be described thus: ATG_M_19_TRANS: Attagene TRANS-FACTORIAL HepG2 Assay for M19 Transcription Factor (Internal Marker) (AID 2282974; active = hit-call score of the fitted dose curve at least 0.9, where 1 is the maximum). Conditions: HepG2 Attagene TRANS-FACTORIAL M19 internal marker reporter. Put shortly: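 24 h chemical exposure of transiently transfected HepG2 (MRTU library). RNA → oligo(dT) RT → PCR → 6-FAM labelling → HpaI cut → CE fluorescence. Positive-direction fit vs DMSO baseline; background internal-marker readout.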

A short description of assay [13]: ATG_GAL4_TRANS: Attagene TRANS-FACTORIAL HepG2 Assay for GAL4 (Internal Marker) (AID 2282976; active = hit-call score of the fitted dose curve at least 0.9, where 1 is the maximum). Conditions: HepG2 Attagene TRANS GAL4 internal marker reporter. Put shortly:
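First, HepG2 cells were transfected with reporter units under GAL4-UAS control. Next, they were treated with chemical for 24 h. Finally, RNA was reverse-transcribed, PCR-amplified, FAM-labelled and resolved by capillary electrophoresis, with induction scored against DMSO.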

Assay [14] in a line: ATG_PPRE_CIS: Attagene CIS-FACTORIAL HepG2 Assay for human Peroxisome Proliferator-activated Response Element (PPRE) (AID 2282958). As to conditions: HepG2 PPRE cis-element reporter, Attagene transcription factor profiling; actives raise or lower the signal. A digest of the protocol: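 Read-out: fluorescent reporter mRNA fragments resolved by capillary electrophoresis after RT-PCR. HepG2 cells carried transiently transfected PPRE-driven cis reporter constructs and were dosed for 24 h; gain or loss of signal fitted relative to DMSO.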

Assay [15] can be described thus: ATG_RORE_CIS: Attagene CIS-FACTORIAL HepG2 Assay for human RAR-related Orphan Receptor Element (RORE) (AID 2282959). As to conditions: HepG2 Attagene cis-factorial RORE reporter, mRNA; actives raise or lower the signal. A digest of the protocol:
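Readout: fluorescent reporter mRNA by RT-PCR plus capillary electrophoresis, 24 h after dosing transfected HepG2 cells. Endogenous transcription factor activity on a cis promoter element is measured. Gain or loss of signal fitted against DMSO.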

The nature of assay [16]: ATG_SREBP_CIS: Attagene CIS-FACTORIAL HepG2 Assay for human Sterol Regulatory Element Binding (SREBP) (AID 2282962). As to conditions: HepG2 Attagene cis-factorial SREBP reporter, mRNA; actives raise or lower the signal. A digest of the protocol: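 HepG2 cells transiently transfected with multiplexed cis-element reporter units report endogenous transcription factor activity. After 24 h of chemical exposure, reporter mRNA was quantified by RT-PCR, 6-FAM labelling, HpaI digestion and capillary electrophoresis; bidirectional fits used DMSO as baseline.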

Assay [17] in a line: ATG_TGFb_CIS: Attagene CIS-FACTORIAL HepG2 Assay for human Transforming Growth Factor (TGF) (AID 2282967). Conditions: HepG2 Attagene CIS TGFb reporter, mRNA transcription; actives raise or lower the signal. A digest of the protocol: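 Transient MRTU transfection of HepG2 (FuGene 6). Dose 24 h. TriZol RNA, oligo(dT) RT, PCR, 6-FAM primer extension, HpaI cut, CE. Bidirectional fit, DMSO = baseline.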

Assay [18] deals with Nuclear receptor subfamily 1 group I member 3 (Homo sapiens) (UniProt Q14994). Kind of assay: ATG_CAR_TRANS: Attagene TRANS-FACTORIAL HepG2 Assay for human Constitutive Androstane Receptor (CAR) (AID 2282969; active = hit-call score of the fitted dose curve at least 0.9, where 1 is the maximum;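 note: activators raise reporter mRNA above DMSO so AC50 marks induction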). Conditions: HepG2 Attagene TRANS-FACTORIAL CAR reporter. Put shortly: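 HepG2 cells transiently transfected with GAL4-UAS reporter units; TRANS format reads activity of exogenous chimeric NR-Gal4 protein. After 24 h dosing, reporter mRNA quantified by RT-PCR, 6-FAM labelling and capillary electrophoresis; gain of signal fitted against DMSO.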

The target in assay [19] is Steroid hormone receptor ERR1 (Homo sapiens) (UniProt P11474). Description: ATG_ERRa_TRANS: Attagene TRANS-FACTORIAL HepG2 Assay for human Estrogen-Related Receptor alpha (ERRa) (AID 2282971; active = hit-call score of the fitted dose curve at least 0.9, where 1 is the maximum). Conditions: HepG2 Attagene TRANS reporter, ERRa transactivation. A digest of the protocol:
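Reporter transcript induction was quantified by RT-PCR and capillary electrophoresis of FAM-labelled, HpaI-cut products after 24 h treatment of HepG2 cells carrying transiently transfected GAL4-UAS reporter units and an exogenous ERRa-Gal4 fusion; activity scored as increase over DMSO.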

The target in assay [20] is Estrogen-related receptor gamma (Homo sapiens) (UniProt P62508). Description: ATG_ERRg_TRANS: Attagene TRANS-FACTORIAL HepG2 Assay for human Estrogen-Related Receptor gamma (ERRg) (AID 2282977; active = hit-call score of the fitted dose curve at least 0.9, where 1 is the maximum;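 note: hits increase reporter signal over DMSO so potencies reflect activators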). As to conditions: HepG2 Attagene TRANS reporter, ERRg transactivation. A digest of the protocol:
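Transient HepG2 transfectants, 24 h compound exposure, GAL4-UAS reporter mRNA by RT-PCR/6-FAM labelling/capillary electrophoresis; positive direction vs DMSO.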

Inconclusive results are not listed. Active and inactive are the calls of the source. Rule for the calls, unless noted: active = hit-call score of the fitted dose curve at least 0.9, where 1 is the maximum; inactive = score below 0.9.

Chain of X-box-binding protein 1 (Homo sapiens) (P17861 whole entry, looked up): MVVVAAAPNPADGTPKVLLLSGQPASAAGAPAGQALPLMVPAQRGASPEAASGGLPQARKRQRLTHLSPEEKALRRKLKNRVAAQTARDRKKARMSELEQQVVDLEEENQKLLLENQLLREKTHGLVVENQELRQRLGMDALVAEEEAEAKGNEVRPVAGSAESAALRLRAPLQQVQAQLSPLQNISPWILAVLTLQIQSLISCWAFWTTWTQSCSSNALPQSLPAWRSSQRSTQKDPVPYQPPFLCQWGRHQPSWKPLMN
Chain of Estrogen receptor (Homo sapiens) (P03372 whole entry, looked up, the tested form may be a part): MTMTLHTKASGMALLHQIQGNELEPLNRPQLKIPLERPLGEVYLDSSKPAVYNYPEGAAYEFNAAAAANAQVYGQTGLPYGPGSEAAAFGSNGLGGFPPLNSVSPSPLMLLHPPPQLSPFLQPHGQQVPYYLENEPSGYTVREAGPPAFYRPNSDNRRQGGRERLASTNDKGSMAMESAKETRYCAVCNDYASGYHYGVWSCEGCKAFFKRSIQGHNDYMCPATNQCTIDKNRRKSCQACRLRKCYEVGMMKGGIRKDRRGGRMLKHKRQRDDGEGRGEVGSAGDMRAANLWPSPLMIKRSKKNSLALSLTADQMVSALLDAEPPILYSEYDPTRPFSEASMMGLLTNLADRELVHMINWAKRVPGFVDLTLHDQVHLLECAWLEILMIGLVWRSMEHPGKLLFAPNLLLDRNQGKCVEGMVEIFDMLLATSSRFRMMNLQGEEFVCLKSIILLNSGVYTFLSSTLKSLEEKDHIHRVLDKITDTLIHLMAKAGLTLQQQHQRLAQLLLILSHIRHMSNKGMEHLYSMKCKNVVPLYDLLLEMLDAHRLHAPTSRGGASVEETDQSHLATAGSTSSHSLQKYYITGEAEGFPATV
Chain of Signal transducer and activator of transcription 3 (Homo sapiens) (P40763 whole entry, looked up): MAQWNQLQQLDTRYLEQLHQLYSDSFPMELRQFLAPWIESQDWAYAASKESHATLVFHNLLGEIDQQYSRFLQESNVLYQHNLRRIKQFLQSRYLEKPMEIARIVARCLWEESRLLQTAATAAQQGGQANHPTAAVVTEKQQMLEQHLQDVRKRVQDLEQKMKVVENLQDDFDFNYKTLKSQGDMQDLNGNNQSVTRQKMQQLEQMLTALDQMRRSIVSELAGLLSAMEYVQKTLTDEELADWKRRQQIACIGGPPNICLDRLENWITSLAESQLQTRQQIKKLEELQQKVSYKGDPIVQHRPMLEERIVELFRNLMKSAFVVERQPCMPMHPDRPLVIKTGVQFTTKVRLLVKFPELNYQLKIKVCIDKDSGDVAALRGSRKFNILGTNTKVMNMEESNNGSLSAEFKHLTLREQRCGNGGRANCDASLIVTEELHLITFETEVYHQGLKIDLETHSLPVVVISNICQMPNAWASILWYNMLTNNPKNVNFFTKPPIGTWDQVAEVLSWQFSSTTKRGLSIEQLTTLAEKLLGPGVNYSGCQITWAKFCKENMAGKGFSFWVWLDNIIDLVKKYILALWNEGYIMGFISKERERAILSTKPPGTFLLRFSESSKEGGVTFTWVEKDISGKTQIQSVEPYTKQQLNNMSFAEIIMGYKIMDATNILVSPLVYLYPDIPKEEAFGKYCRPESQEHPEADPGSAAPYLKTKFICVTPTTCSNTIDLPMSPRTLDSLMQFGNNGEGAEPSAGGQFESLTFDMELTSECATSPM
Chain of Transcription factor Sp1 (Homo sapiens) (P08047 whole entry, looked up): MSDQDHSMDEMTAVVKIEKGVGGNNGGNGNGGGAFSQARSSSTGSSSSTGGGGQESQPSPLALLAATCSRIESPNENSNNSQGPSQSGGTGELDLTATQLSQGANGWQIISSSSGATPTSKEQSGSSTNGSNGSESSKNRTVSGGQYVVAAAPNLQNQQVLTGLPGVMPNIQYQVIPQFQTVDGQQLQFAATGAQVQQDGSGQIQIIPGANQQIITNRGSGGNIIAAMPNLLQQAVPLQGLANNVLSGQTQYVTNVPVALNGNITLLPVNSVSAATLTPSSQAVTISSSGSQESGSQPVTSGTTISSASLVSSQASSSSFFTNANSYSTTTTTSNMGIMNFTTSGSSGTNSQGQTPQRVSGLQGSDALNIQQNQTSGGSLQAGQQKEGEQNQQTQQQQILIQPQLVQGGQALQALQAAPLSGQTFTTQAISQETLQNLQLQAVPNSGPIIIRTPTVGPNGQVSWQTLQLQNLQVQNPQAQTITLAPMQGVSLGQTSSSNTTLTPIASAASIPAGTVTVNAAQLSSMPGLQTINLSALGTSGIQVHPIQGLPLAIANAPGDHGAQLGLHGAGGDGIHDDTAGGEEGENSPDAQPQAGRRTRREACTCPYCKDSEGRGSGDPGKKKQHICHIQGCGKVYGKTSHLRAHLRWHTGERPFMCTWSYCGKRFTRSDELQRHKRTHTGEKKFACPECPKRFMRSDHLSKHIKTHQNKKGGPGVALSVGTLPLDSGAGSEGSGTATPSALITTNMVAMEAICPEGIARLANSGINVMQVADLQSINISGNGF
Chain of Nuclear receptor subfamily 1 group I member 3 (Homo sapiens) (Q14994 whole entry, looked up, the tested form may be a part): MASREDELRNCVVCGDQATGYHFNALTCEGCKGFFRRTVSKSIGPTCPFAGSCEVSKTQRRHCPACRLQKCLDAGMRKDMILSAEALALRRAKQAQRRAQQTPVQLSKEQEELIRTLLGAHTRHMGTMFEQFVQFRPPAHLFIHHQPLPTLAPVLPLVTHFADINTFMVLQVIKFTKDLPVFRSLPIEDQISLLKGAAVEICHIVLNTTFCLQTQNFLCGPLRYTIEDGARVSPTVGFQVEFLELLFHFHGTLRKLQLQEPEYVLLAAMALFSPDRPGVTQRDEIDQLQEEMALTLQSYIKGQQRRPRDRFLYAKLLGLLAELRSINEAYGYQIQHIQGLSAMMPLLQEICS
Chain of Paired box protein Pax-6 (Homo sapiens) (P26367 whole entry, looked up): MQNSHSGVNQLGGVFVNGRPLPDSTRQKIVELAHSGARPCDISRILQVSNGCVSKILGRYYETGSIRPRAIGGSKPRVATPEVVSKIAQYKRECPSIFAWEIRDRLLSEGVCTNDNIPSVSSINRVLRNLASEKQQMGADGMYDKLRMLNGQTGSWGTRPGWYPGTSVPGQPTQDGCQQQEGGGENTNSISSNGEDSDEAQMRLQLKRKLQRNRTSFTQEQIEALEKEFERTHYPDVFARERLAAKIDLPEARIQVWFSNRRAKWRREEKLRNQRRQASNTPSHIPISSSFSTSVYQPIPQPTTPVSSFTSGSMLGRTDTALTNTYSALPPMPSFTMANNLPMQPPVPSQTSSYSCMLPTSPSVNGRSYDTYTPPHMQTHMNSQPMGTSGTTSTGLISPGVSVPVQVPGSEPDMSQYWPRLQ
Chain of Steroid hormone receptor ERR1 (Homo sapiens) (P11474 whole entry, looked up, the tested form may be a part): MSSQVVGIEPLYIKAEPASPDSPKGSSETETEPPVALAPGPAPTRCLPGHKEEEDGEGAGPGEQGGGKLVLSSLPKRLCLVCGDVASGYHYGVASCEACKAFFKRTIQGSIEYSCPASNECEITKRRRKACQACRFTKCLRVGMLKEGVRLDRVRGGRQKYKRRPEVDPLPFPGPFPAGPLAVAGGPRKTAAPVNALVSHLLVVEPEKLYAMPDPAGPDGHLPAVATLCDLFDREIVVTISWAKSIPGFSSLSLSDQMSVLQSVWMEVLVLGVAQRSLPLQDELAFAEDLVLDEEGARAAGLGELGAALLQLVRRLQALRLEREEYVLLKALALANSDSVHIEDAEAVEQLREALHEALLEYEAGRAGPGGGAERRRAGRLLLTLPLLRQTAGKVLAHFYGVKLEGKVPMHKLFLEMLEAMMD
Chain of Estrogen-related receptor gamma (Homo sapiens) (P62508 whole entry, looked up, the tested form may be a part): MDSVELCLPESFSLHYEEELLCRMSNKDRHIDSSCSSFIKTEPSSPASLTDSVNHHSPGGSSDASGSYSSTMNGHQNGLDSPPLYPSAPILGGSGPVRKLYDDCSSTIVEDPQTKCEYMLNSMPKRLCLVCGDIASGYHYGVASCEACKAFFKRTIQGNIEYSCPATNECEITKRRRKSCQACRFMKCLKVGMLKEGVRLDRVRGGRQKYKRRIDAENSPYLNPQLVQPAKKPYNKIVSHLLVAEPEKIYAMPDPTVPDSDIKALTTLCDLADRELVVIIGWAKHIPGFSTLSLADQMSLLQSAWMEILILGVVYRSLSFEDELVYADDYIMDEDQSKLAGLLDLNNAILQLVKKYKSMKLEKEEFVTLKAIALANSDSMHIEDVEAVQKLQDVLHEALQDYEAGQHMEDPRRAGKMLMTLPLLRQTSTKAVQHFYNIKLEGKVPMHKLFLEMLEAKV

As for `OCCN(CCO)c1ccccc1`, the result in assay [1], in assay [2], in assay [3], in [4], in [5] and in assay [6] was inactive. Moreover, the result in [7], in assay [8], in [9], in assay [10], in [11] and in assay [12] was inactive. Moreover, the outcome in assay [13] was inactive.
The term AC50 denotes the concentration giving half of the maximal activity seen. For `C=CC(C)(CCC=C(C)C)OC(=O)C(C)C` (stereo not drawn), the result in [1], in [14], in assay [15], in [3], in [4] and in assay [16] was inactive. The call in assay [5], in [6], in [7], in assay [8], in [17] and in assay [9] was inactive. Further, the compound was classed as inactive in assay [11] and in [12]. Moreover, the AC50 in assay [10] was 38 µM (active).
Turning to `C=C(C)[C@@H]1CCC2=CCC[C@@H](C)[C@]2(C)C1`, the compound was classed as inactive in [1], in assay [15], in assay [3], in [4], in [16] and in assay [5]. In addition, the outcome in [6], in assay [8], in [17], in assay [18], in assay [19] and in assay [11] was inactive. For the same compound, in assay [12], the result was inactive. In assay [10], the AC50 is 9.59 µM (active).
Take `Cc1ccc(N/N=c2\c(=O)cc/c(=N/Nc3ccc(S(=O)(=O)O)cc3)c2=O)c(C)c1`: the outcome in assay [1], in [15], in assay [3], in [4], in assay [5] and in [6] was inactive. The compound was classed as inactive in assay [7], in assay [8], in assay [17], in assay [18], in assay [19] and in [11]. Further, in assay [20], the result was inactive. For the same compound, the AC50 in [10] is 100 µM (active).
`CC(C)(C)c1ccc(OC(=O)c2ccccc2O)cc1`: the call in assay [1], in [15], in assay [3], in assay [4], in assay [16] and in assay [5] was inactive. In addition, the outcome in assay [7], in assay [8], in assay [17], in assay [18] and in assay [11] was inactive. Moreover, the AC50 in [10] was 6.14 µM (active).
